From PubChem BioAssay come the findings set out here.

In general, inhibition refers to the drop in the measured response relative to a control, in per cent.

Test [1] is described as follows: yeast TOR pathway RPL19A-GFP modulators, primary screen, cell-based, S. cerevisiae, multiplex flow cytometry (AID 1862; in the data active means percent of DMSO control GFP below about 86%;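 further: lower values mimic rapamycin by blocking the RPL19A rise seen in DMSO cells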). To be noted: S. cerevisiae RPL19A-GFP strain, flow cytometry fluorescence, 3 h; at 10 µM; stronger effect = lower value. A general note: A flow cytometer gives signals particle by particle.
Test [2] in a line: modulators of MEP2-GFP levels in yeast, primary screen, S. cerevisiae, multiplex flow cytometry (AID 1867;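 active means GFP response, as percent of the DMSO control, above the screen-wide mean plus 3 SD, about 139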;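 further: median GFP channel fluorescence of barcode-gated MEP2-GFP cells measured by flow cytometry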). To be noted: S. cerevisiae MEP2-GFP strain, 3 h, at 10 µM, stronger effect = higher value, 100% means same as DMSO wells.
Test [3] in a line: modulators of CIT2-GFP expression in yeast, primary screen, S. cerevisiae, GFP fusion, multiplex flow cytometry (AID 1870;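 active means percent response above a set limit, the screen-wide mean plus 3 SD, cut at about 130% in these data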;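 further: barcoded CIT2-GFP strain pooled with four other GFP strains with rapamycin as positive control; median GFP fluorescence per well over plate mean of DMSO wells so 100% = DMSO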). The note with it: 3 h, at 10 µM, stronger effect = higher value.
Test [4] in a line: modulators of LAP4-GFP expression in yeast, primary screen, S. cerevisiae, multiplex flow cytometry (AID 1873;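 active means GFP signal, as percent of the solvent control, above the screen mean plus 3 SD, about 149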). The note with it: 3 h, at 10 µM, stronger effect = higher value.
Test [5] is described as follows: modulators of AGP1-GFP expression in yeast TOR pathway, primary screen, cell-based, multiplex flow cytometry, S. cerevisiae (AID 1887;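 active means GFP signal above the screen-wide mean plus 3 SD, that is over about 124.5% of the solvent control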;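 further: AGP1-GFP fusion strain of S. cerevisiae within a five-strain barcoded multiplex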). To be noted: 3 h, at 10 µM, stronger effect = higher value.
A short description of test [6]: inhibitors of CD8+ T cell-vesicle binding, pilot screen, LFA-1/ICAM-1 modulator project, MLPCN validation set, flow cytometry (AID 2523;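 active means response below a set limit, under 55% cells CD8-positive and vesicle-bound, and CD8 cells' 90th-percentile brightness under 279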;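 on vesicle binding response: mean PE anti-B7-1 fluorescence of CD8+ cells relative to row control; 100% = QL9-loaded vesicles with DMSO vehicle in the same plate row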). The note with it: 2C mouse CD8+ T cells, at 7 µM, stronger effect = lower value; double positive events: measured here: CD8+/vesicle+ event percentage.
The target in test [7] is Integrin beta-1 (Homo sapiens) + Integrin alpha-4 (Homo sapiens) (UniProt P13612+P05556). In words: inhibition of HUTS-21 binding to VLA-4, pilot screen, VLA-4 allosteric modulator project, U937 cells, HUTS-21 mAb, flow cytometry, validation set (AID 2674;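 active means inhibition above 50%, about 3 SD of the validation set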;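 further: antibody binding induced by the VLA-4 ligand LDV present at three times its Kd; 0% = LDV ligand with antibody and no compound and 100% = antibody without LDV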). To be noted: HUTS-21 LIBS mAb binding, at 6.7 µM, stronger effect = higher value, binding induced by LDV ligand.
Test [8] in a line: superoxide lowering in aged yeast cells, pilot screen, validation compound set (AID 2706;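 active means superoxide response below 65% of plate, a cut near 3 SD across the whole screen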;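 further: yeast exposed to compound for one week at 30 degrees C before staining; 100% = mean of all compound wells on the same plate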). To be noted: S. cerevisiae aging, superoxide DHE fluorescence; at 10 µM; stronger effect = lower value.
The target of test [9] is Beta-adrenergic receptor kinase 1 (Homo sapiens) (UniProt P25098). In words: GRK2 binders displacing RNA aptamer, biochemical, validation, human GRK2, bead flow cytometry (AID 488806;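 active means aptamer binding inhibition above 30%, about 3 SD of noise from non-fluorescent compounds; inactive means inhibition at or below 30%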). The note with it: bead-bound GRK2, FAM-aptamer displacement, at 10 µM, stronger effect = higher value.
The target in test [10] is Beta-2 adrenergic receptor (Homo sapiens) (UniProt P07550). The test can be described thus: beta2AR agonists driving receptor internalization, pilot screen, cell-based, FAP fluorogen, flow cytometry, validation set (AID 504459;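 active means percent response above 42, roughly 3 SD of non-fluorescent test compounds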;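 further: agonist-driven loss of surface beta2AR via internalization measured by FAP dye flow cytometry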). To be noted: Am2.2-beta2AR cells, FAP surface receptor flow cytometry; at 10 µM; stronger effect = higher value.
Test [11] has as its target AP-2 complex subunit beta (Homo sapiens) (UniProt P63010). The test can be described thus: inhibitors of arrestin peptide binding to AP2, pilot screen, biochemical, validation set, GST-AP2 beads, flow cytometry (AID 504541;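 active means inhibition above 54%, about 3 SD of non-fluorescent compounds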;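 further: AP2 carries R879A mutation and is captured from E. coli lysate; bead-bound FITC arrestin peptide fluorescence measuring arrestin peptide binding to AP2; 0% = DMSO wells and 100% = excess unlabeled arrestin peptide control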). To be noted: FITC arrestin peptide, at 10 µM, stronger effect = higher value, AP2 beta2 appendage fragment, R879A mutant.
A short description of test [12]: yeast V-ATPase proton transport modulators, S. cerevisiae, pHLuorin, HTS validation (AID 504600; in the data active means response above about 15%;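 further: plate controls were DMSO for no effect and reference compound for full effect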). To be noted: S. cerevisiae pHLuorin cytosolic pH, at 10 µM, stronger effect = higher value.
Test [13] has as its system anti-desmoglein-3 scFv antibody binding to human DSG3. In words: inhibitors of anti-DSG3 scFv binding to DSG3, pilot screen, biochemical, validation compound set, bead-based, flow cytometry (AID 588368;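 active means binding below the plate cutoff, the plate median minus 3 SD, with a reading above zero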;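 further: signal is the median channel fluorescence of bead-bound GFP antibody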). The note with it: Protein G beads, DSG3-Fc, scFv-GFP binding, at 10 µM, stronger effect = lower value.
Test [14] can be described thus: inhibitors of fungal efflux pumps CDR1, CDR2, MDR1, pilot screen, validation compound set, multiplex, phenotypic (AID 588506;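 active means efflux inhibition above 0.42, the validation set average plus 4 SD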;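 further: Nile Red retained in cells so higher fluorescence means more efflux inhibition; 0 = negative control wells and 1 = enniatin B 25 µM full block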). To be noted: S. cerevisiae pump-expressing triplex, Nile Red efflux flow cytometry; at 10 µM; stronger effect = higher value; the pumps come from Candida albicans.
Test [15] addresses ATP-binding cassette sub-family B member 6 (Homo sapiens) (UniProt Q9NP58). In words: ABCB6 transporter inhibitors, pilot screen, K562-ABCB6 cells, flow cytometry, validation set (AID 588550).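 Further: 0% = DMSO wells and 100% = benzethonium chloride 70 µM positive control.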 The note with it: K562-ABCB6 porphyrin accumulation, 1 h, at 10 µM, stronger effect = higher value.
Test [16] in a line: promoters of myeloid differentiation in arrested cells, primary screen, cell-based, GFP/MAC1 double positive, flow cytometry, validation set (AID 588685;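 active means differentiation response of at least 50%, scaled between solvent and reference control, from cells with both markers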;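 further: compound exposure lasts four days before antibody staining and flow analysis; 0% = DMSO wells and 100% = 5 µM fulvestrant positive control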). The note with it: ER-HoxA9 marrow cells, stronger effect = higher value, normalized: vehicle 0, fulvestrant 100.

Results filed as inconclusive are left out. Activity calls are given as the source filed them.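 How the source made its calls, unless noted: active means inhibition above the screen-wide mean plus 3 SD, about 51%; inactive means the rest.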

Chain of ATP-binding cassette sub-family B member 6 (Homo sapiens) (Q9NP58 whole entry, looked up): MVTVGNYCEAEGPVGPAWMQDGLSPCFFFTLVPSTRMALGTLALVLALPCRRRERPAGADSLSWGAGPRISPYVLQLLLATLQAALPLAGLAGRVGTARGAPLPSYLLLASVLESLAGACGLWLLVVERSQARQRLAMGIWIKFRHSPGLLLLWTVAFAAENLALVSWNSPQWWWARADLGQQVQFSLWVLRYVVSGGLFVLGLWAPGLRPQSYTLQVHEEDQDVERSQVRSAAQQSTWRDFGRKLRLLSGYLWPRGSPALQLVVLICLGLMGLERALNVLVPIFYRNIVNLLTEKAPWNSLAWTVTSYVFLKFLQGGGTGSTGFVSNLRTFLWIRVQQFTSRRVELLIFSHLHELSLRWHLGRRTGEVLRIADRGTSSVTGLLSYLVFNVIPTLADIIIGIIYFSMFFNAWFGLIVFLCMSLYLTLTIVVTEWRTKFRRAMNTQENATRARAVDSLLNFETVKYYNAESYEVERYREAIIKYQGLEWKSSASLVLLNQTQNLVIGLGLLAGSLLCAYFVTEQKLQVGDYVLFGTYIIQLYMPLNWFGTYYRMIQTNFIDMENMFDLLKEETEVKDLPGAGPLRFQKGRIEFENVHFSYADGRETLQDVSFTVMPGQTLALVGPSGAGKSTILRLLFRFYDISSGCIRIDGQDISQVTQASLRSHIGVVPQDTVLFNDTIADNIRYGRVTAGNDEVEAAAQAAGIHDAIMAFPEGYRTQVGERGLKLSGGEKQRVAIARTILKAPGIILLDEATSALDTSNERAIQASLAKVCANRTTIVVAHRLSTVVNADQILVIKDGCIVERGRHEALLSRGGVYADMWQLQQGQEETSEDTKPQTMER
Chain of Integrin beta-1 (Homo sapiens) + Integrin alpha-4 (Homo sapiens) (P05556 whole entry, looked up): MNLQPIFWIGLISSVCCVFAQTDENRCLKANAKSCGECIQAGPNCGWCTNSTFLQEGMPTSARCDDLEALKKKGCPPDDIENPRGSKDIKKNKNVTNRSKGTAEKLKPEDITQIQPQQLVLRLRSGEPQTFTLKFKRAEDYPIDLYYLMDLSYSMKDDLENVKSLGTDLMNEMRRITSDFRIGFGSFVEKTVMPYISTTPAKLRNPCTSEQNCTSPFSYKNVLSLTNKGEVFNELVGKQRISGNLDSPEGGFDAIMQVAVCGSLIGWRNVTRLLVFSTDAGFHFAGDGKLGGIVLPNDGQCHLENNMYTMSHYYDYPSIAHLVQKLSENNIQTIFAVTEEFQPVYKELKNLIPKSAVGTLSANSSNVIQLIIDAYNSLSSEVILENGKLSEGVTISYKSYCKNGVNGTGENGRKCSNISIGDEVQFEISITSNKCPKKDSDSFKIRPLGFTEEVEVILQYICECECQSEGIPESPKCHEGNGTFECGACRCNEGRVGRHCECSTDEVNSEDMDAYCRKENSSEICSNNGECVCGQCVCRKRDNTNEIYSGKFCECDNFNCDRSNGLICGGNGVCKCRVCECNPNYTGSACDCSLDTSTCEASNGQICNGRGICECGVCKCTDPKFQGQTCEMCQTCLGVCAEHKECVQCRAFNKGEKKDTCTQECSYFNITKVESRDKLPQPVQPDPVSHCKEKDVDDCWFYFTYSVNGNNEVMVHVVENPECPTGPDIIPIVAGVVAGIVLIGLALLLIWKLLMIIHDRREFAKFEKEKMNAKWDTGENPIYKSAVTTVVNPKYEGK
Chain of Integrin beta-1 (Homo sapiens) + Integrin alpha-4 (Homo sapiens) (P13612 whole entry, looked up): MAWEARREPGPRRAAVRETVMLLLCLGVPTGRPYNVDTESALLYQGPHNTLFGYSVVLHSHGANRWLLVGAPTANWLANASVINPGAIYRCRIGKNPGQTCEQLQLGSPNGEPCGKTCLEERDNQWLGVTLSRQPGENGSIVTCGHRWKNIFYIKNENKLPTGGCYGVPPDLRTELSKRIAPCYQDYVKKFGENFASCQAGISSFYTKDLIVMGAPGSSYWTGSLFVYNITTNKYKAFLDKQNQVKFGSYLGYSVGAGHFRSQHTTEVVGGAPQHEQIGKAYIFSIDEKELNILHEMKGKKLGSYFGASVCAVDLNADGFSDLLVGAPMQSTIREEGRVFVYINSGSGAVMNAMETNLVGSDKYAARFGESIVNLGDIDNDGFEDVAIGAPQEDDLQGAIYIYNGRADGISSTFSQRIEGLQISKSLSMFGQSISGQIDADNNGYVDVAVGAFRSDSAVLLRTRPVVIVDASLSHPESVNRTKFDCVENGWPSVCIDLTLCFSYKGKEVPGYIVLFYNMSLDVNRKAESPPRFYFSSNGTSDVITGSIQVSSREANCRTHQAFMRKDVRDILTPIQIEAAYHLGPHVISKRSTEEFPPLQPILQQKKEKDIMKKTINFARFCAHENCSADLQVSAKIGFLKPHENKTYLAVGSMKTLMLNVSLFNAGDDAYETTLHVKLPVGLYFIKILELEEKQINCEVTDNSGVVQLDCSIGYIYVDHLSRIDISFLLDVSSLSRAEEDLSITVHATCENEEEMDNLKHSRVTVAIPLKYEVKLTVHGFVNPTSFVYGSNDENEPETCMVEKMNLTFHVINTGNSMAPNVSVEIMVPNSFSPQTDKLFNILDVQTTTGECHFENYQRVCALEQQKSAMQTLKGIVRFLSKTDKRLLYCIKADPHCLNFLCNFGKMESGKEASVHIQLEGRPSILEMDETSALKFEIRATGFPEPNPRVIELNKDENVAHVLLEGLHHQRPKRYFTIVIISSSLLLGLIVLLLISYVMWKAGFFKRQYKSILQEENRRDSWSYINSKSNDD
Chain of Beta-adrenergic receptor kinase 1 (Homo sapiens) (P25098 whole entry, looked up): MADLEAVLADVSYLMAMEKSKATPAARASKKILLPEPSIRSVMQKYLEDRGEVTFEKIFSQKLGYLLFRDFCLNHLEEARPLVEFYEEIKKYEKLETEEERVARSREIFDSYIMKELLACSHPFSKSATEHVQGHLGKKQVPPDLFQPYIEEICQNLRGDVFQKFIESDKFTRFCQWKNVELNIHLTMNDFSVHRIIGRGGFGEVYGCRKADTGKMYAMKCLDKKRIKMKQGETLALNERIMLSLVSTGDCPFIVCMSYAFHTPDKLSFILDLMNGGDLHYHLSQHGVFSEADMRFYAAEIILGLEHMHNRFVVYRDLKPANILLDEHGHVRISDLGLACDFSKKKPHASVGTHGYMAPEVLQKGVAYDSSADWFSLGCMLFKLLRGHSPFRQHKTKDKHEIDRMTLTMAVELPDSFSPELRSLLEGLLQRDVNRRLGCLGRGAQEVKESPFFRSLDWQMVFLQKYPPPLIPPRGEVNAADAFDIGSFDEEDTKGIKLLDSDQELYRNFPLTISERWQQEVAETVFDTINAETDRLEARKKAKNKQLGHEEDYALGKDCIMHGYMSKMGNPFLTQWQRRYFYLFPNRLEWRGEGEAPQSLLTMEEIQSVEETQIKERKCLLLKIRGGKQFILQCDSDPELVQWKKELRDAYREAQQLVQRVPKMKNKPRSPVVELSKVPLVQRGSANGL
Chain of Beta-2 adrenergic receptor (Homo sapiens) (P07550 whole entry, looked up): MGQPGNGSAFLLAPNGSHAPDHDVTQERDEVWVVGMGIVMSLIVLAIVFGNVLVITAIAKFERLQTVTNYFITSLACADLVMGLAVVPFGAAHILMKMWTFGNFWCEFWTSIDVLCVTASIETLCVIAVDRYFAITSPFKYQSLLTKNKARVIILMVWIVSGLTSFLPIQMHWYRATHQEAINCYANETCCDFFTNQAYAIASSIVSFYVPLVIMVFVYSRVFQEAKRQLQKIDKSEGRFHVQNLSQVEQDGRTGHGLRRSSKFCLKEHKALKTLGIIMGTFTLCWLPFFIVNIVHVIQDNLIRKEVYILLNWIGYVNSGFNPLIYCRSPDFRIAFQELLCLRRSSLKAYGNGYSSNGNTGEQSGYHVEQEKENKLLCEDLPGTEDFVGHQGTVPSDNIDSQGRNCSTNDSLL
Chain of AP-2 complex subunit beta (Homo sapiens) (P63010 whole entry, looked up, the tested form may be a part, one chain of several): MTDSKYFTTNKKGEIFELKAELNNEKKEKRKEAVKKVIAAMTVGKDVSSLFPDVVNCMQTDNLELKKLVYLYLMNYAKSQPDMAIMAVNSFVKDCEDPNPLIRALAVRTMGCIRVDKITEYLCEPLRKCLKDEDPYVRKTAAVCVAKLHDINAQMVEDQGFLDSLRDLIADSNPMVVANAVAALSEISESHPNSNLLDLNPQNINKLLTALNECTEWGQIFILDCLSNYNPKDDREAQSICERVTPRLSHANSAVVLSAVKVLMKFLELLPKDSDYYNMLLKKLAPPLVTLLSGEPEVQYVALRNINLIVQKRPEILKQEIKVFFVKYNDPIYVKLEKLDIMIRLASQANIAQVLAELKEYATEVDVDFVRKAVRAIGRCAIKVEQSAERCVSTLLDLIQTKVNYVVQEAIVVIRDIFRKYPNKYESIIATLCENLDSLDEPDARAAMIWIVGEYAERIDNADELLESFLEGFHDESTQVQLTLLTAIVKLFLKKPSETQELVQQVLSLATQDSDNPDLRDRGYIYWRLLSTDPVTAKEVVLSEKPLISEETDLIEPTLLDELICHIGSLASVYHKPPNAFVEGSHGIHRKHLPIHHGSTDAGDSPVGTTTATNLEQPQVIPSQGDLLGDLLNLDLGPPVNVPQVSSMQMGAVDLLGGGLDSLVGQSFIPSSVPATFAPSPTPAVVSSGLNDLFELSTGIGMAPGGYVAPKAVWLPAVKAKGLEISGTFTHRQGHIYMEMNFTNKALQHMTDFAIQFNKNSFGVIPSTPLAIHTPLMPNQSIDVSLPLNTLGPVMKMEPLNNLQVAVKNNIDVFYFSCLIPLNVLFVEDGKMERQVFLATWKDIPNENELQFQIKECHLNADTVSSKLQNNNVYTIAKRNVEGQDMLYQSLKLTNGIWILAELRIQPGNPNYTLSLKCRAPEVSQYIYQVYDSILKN

As to `COc1cc2c(cc1OC)C(=S)NC(C)(C)C2`, the percent of DMSO control GFP in test [1] was 102% (inactive). Further, the GFP response vs DMSO in test [2] was 106% (inactive); in [4] it was 95.3% (inactive). Moreover, the percent response of DMSO control in [3] is 100% (inactive). The GFP response, % of DMSO in [5] is 102% (inactive). In test [6], this compound came in with a double positive events of 60.1%. Besides, the vesicle binding response in test [6] was 1280% (inactive). Further, the inhibition is -11.9% (inactive) in [7], 22% (inactive) in test [11] and -13% (inactive) in [15]. Besides, in test [8], the superoxide response (% of plate) is 110% (inactive). In addition, the aptamer binding inhibition in [9] is 0% (inactive). The response is 0.62% (inactive) in [10] and -4.8% (inactive) in test [12]. Besides, the binding (% of control) in test [13] is 101% (inactive). For the same compound, in test [14], the efflux inhibition (fraction of control) was 0.08 (inactive). In addition, in [16], the differentiation response is 6.11% (inactive).
For the compound `CCC(CO)NCCNC(CC)CO` (stereo not drawn), in [1], the percent of DMSO control GFP was 95.5% (inactive). Also, the GFP response vs DMSO in test [2] is 139% (inactive); in [4] it was 87.5% (inactive). Moreover, the percent response of DMSO control in test [3] is 101% (inactive). Moreover, the GFP response, % of DMSO in test [5] was 97.7% (inactive). In test [6], this compound gave a double positive events of 66.7%. The vesicle binding response in test [6] was 133% (inactive). Besides, the values for the inhibition in test [7], in test [11] and in test [15] were 4.52% (inactive), 33.3% (inactive) and 114% (active), respectively. Also, the superoxide response (% of plate) in test [8] is 91.3% (inactive). Moreover, the aptamer binding inhibition in test [9] was -1% (inactive). In addition, the figures for the response in [10] and in [12] were 3.66% (inactive) and -3.71% (inactive), respectively. The binding (% of control) in test [13] is 103% (inactive). Moreover, the efflux inhibition (fraction of control) in test [14] is -0.28 (inactive). In addition, the differentiation response in test [16] is -1.64% (inactive).
In the case of `CC(C)C(=O)Nc1c(O)c2ccccc2[nH]c1=O`, in test [1], the percent of DMSO control GFP is 95.6% (inactive). For the same compound, the values for the GFP response vs DMSO in test [2] and in [4] were 91.9% (inactive) and 151% (active), respectively. Moreover, the percent response of DMSO control in [3] was 93.9% (inactive). In addition, in test [5], the GFP response, % of DMSO is 96.6% (inactive). In [6], the double positive events was 62%. In addition, the vesicle binding response in test [6] was 220% (inactive). For the same compound, the inhibition in [7] was 6.4% (inactive); in [11], -0.19% (inactive); in test [15], 11% (inactive). In [8], the superoxide response (% of plate) was 111% (inactive). Also, the aptamer binding inhibition in test [9] was 0% (inactive). Further, the response in [10] is 7.52% (inactive); in test [12], -4.44% (inactive). For the same compound, the binding (% of control) in test [13] was 96.6% (inactive). Further, the efflux inhibition (fraction of control) in test [14] was 0.15 (inactive). Further, the differentiation response in test [16] is -4% (inactive).
On to `CCc1cc(/C(Cc2ccccn2)=N\O)c(O)cc1O`, for which the percent of DMSO control GFP in [1] was 99.1% (inactive). The figures for the GFP response vs DMSO in test [2] and in test [4] were 102% (inactive) and 83.7% (inactive), respectively. Further, the percent response of DMSO control in [3] was 107% (inactive). Besides, in [5], the GFP response, % of DMSO was 91.4% (inactive). This compound gave a double positive events in [6] of 52.1%. In test [6], the vesicle binding response is 51.2% (active). For the same compound, the inhibition in [7] is -14.1% (inactive); in test [11], 15.4% (inactive); in test [15], 1% (inactive). Further, the superoxide response (% of plate) in test [8] is 104% (inactive). The aptamer binding inhibition in test [9] was 3% (inactive). Moreover, the response in [10] was 10.8% (inactive); in test [12], 2.25% (inactive). In [13], the binding (% of control) was 101% (inactive). Besides, in [14], the efflux inhibition (fraction of control) is -0.17 (inactive). The differentiation response in test [16] was -5.6% (inactive).
